We go through 5 compounds from PubChem BioAssay.

As usually defined, the viability is a read-out of living cells in per cent, often relative to untreated cells. In general, inhibition refers to the relative decrease from the control value, in per cent.

Inconclusive results are not listed. The source made the active and inactive calls.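 The calls were made as follows, unless noted: active = RAM network inhibition above 8.4% in each of two replicates, 3 SD over the compound average; inconclusive = above 8.4% inhibition in only one replicate; inactive = 8.4% inhibition or less in each replicate.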

A short description of assay [1]: reducers of endogenous Her2 protein level, primary screen, SKBR3 breast tumor cells, AlphaScreen, ATP viability (AID 461;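 active = Her2 level under about 52% in both replicate screens, with viability over 70% of control, limit read from the data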;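 as to Her2 level: lower value means less Her2 protein in the cells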;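 as to viability: percent of carrier control wells set as 100% viability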). The following applies: 18-24 h, measured here: SKBR3 viability, ATP luminescence, at 10 µM.
For assay [2], the target named is Receptor tyrosine-protein kinase erbB-2 (Homo sapiens) (UniProt P04626). The assay is described as above. Conditions: 18-24 h, at 10 µM, stronger effect = lower value.
Assay [3] can be described thus: SK-BR-3 cell growth inhibitors, pilot screen, 24 h, human (AID 572;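 active = viability at or below 10% of carrier control in both of two separate runs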;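 also: compound exposure lasted between 18 and 24 h rather than exactly 24 h; 100% = carrier-treated control wells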). The following applies: SK-BR-3 viability, CellTiter-Glo luminescence, at 10 µM, stronger effect = lower value.
Assay [4] in a line: HUVEC growth inhibition – cell-based, human, primary screen (AID 575;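 active = viability at or below 30% in both replicate assays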;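 also: 100% = median of untreated cell wells with 0.1% DMSO on each plate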). Conditions: HUVEC proliferation, CellTiter-Glo luminescence, 72 h; at 10 µM; stronger effect = lower value.
Assay [5] in a line: growth inhibitors of H69AR lung tumor, primary screen, human, duplicate replicates (AID 580;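 active = viability at or under a set limit in both replicates, limit being median viability minus 3 SD, cut at about 48% in these data, passing the limit was not always enough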;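 also: 100% = mean luminescence of untreated wells and 0% = no signal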). Conditions: H69AR lung tumor cells viability, ATP luminescence, 72 h; at 10 µM; stronger effect = lower value.
Assay [6] in a line: reversal of MRP1-mediated doxorubicin resistance, pilot screen, H69AR cells, doxorubicin co-treatment (AID 601;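 active = viability loss from added drug above about 55%, and viability with drug at most 40%, in both replicates, limit read from the data, passing the limit was not always enough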). Conditions: CellTiter-Glo, 72 h, at 10 µM; for differential viability (reversal): stronger effect = higher value.
Assay [7] is described as follows: 384-well plate pilot, post-Golgi transport modulator project, inhibition of yeast transport mutant growth (AID 636; in the data active = inhibition above about 31%). Conditions: absorbance 615 nm, about 18 h, stronger effect = higher value.
A short description of assay [8]: growth suppression of yeast trafficking mutant, preliminary HTS, modulators of trafficking downstream of Golgi apparatus project, 1536-format plate, OD 615 nm (AID 637; in the data active = inhibition above about 30%). Conditions: yeast transport mutant growth, absorbance 615 nm, 18 h; stronger effect = higher value.
The nature of assay [9]: OD615 S. cerevisiae growth inhibition, permissive medium, pilot counter-assay, permissive growth control for S. cerevisiae lifespan shortening project (AID 705;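 active = growth inhibition above 25% in both replicates, a cutoff set 3 SD above the mean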). Conditions: OD615, 24 h, at 10 µM, stronger effect = higher value.
A short description of assay [10]: Restrictive medium S. cerevisiae growth inhibition, OD615, pilot screen of yeast lifespan reduction project, restrictive growth control (AID 706;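 active = growth inhibition above a set limit, 3 SD over mean compound inhibition, in both replicates, cut at about 43% in these data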;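 also: modified DeaD lifespan yeast strain shifted to restrictive glucose medium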). Conditions: OD615, 48 h, at 10 µM, stronger effect = higher value.
Assay [11] in a line: viability gain of MRP-1-high H69AR cells under doxorubicin, pilot screen, MRP-1 activator project, CellTiter-Glo, duplicate (AID 807;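 active = viability increase at or above a cutoff of the median across tested compounds plus 3 SD, cut at about 8.5% in these data, passing the limit was not always enough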;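 also: compound pretreatment 18-22 h then 72 h combined with doxorubicin; 0% = doxorubicin alone and 100% = vehicle without doxorubicin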). The following applies: H69AR viability with doxorubicin, CellTiter-Glo luminescence; at 10 µM; stronger effect = higher value. In general terms: In ATP-based viability assays light output follows the ATP content of the culture.
The nature of assay [12]: growth suppression of beta-catenin knockout HCT116, pilot screen, human colon tumor cells (AID 823;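 active = cell viability at or below a set limit in both duplicate runs, the limit being the all-compound median minus 4 SD, cut at about 23% in these data, passing the limit was not always enough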;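 also: 0% = wells killed by 20 µM Hyamine and 100% = untreated DMSO cell wells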). Conditions: CellTiter-Glo, 60 h, at 10 µM, stronger effect = lower value.
The nature of assay [13]: growth suppression of PTEN-deleted HCT116, pilot screen, cell-based, HCT116 clonal line, CellTiter-Glo (AID 824;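 active = viability at or below 27.92% in each of two runs, the all-compound median minus 4 SD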;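 also: 0% = 20 µM Hyamine control and 100% = vehicle cell control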). The following applies: 60 h, at 10 µM, stronger effect = lower value.
The nature of assay [14]: inhibitors of the yeast RAM network, pilot screen, dse1pr::URA3 reporter, 5-FOA selection (AID 869;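 active = inhibition over a set limit, the all-compound mean plus 3 SD, in both replicate runs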;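 also: 0% = DMSO wells with no growth and 100% = 10 µM 1-NA-PP1 with full growth; RAM network block rescues cells from 5-FOA so hits raise OD615 growth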). Conditions: S. cerevisiae dse1pr::URA3 5-FOA growth, OD615, 2 d; at 10 µM; stronger effect = higher value; strain carries analog-sensitive mutant Cbk1 kinase.
A short description of assay [15]: RAM signaling pathway blockade in yeast – S. cerevisiae, Pdr1DBD-CYC8 efflux-inhibited sensitized strain, primary screen (AID 1298).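 Also: 0% = DMSO untreated cells without growth and 100% = 10 µM 1-NA-PP1 full growth; higher means more yeast growth rescued from 5-FOA killing.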 Conditions: S. cerevisiae cbk1-as DSE1-URA3 strain, 5-FOA growth OD615, 2 d; at 50 µM; stronger effect = higher value.
[16] abbreviates: H69AR cells + 2 uM doxorubicin, measured here: viability with 2 uM doxorubicin, stronger effect = lower value.
Where [17] appears, read: H69AR cells, compound alone cytotoxicity.

Chain of Receptor tyrosine-protein kinase erbB-2 (Homo sapiens) (P04626 whole entry, looked up): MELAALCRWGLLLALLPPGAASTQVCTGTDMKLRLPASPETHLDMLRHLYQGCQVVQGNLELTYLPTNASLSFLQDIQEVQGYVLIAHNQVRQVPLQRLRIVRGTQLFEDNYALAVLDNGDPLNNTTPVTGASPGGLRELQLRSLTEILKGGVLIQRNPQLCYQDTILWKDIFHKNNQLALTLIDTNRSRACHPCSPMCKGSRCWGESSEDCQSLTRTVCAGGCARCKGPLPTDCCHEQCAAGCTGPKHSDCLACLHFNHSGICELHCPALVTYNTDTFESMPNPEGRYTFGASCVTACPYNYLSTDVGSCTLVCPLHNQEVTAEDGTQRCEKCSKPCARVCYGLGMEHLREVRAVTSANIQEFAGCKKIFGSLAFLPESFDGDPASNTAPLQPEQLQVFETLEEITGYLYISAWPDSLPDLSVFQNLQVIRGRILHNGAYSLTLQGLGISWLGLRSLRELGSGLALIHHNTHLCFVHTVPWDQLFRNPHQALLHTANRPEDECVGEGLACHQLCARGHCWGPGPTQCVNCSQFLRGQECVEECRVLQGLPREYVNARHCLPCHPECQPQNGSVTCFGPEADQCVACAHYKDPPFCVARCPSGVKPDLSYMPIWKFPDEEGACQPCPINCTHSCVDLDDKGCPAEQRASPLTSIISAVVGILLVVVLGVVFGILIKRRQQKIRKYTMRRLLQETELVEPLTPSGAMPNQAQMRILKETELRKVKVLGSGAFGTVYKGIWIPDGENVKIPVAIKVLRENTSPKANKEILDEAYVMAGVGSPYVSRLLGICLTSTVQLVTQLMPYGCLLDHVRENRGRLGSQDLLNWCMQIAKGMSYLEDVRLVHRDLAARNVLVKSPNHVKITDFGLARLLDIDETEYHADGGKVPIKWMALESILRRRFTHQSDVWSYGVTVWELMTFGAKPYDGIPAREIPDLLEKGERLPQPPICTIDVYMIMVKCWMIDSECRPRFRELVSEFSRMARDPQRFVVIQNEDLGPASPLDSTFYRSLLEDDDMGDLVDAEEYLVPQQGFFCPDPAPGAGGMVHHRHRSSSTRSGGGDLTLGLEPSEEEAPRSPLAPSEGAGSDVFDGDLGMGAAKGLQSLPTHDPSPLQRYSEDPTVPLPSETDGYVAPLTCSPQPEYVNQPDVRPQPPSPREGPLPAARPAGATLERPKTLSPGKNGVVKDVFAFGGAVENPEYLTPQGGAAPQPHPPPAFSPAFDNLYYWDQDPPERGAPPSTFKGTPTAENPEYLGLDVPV

`COC(=O)NCC(c1cccnc1)N1CCOCC1` (stereo not given): the viability is 97% in assay [1]; 97% (inactive) in assay [3]; 103% (inactive) in [4]; 95.7% (inactive) in assay [5]; 93.3% in assay [6] (setting [16]); 95.7% in assay [6] (setting [17]). For the same compound, the viability was 102% (inactive) in assay [12] and 99.6% (inactive) in [13]. Moreover, the Her2 level in assay [2] was 95.5% (inactive). Also, the differential viability (reversal) in assay [6] (H69AR cells + 2 uM doxorubicin) was 2.39% (inactive). In addition, the figures for the inhibition in assay [7], in assay [8] and in [14] were -0.64% (inactive), -4.83% (inactive) and 0.015% (inactive), respectively. The growth inhibition is -1.88% (inactive) in assay [9] and -7.24% (inactive) in assay [10]. For the same compound, the viability increase in assay [11] is 0.99% (inactive). For the same compound, the RAM network inhibition in assay [15] was -0.26% (inactive).
Take `CCN(CC)C(=O)C1CCCN(c2ncnc3c2cnn3-c2ccc(Cl)cc2)C1` (stereo not given): the viability in assay [1] was 94.5%; in [3] it was 94.5% (inactive); in assay [4] it was 49.2% (inactive); in assay [5], 86.1% (inactive); in assay [6] (setting [16]) it was 83.7%; in assay [6] (setting [17]), 86.1%. In addition, the viability in assay [12] was 66% (inactive); in [13] it was 69.7% (inactive). In addition, in [2], the Her2 level is 96.5% (inactive). Besides, the differential viability (reversal) in [6] (H69AR cells + 2 uM doxorubicin) was 2.38% (inactive). In addition, the inhibition in [7] was -4.4% (inactive); in assay [8], -2.17% (inactive); in assay [14] it was 0.62% (inactive). In addition, the results for the growth inhibition in [9] and in assay [10] were -7.13% (inactive) and 5.38% (inactive), respectively. Besides, in assay [11], the viability increase was 3.1% (inactive). In addition, the RAM network inhibition in assay [15] is -2.04% (inactive).
On to `Cc1cccc(OCC(=O)N2CCN(C(=O)Cc3ccccc3)CC2)c1`, for which the viability in [1] is 102%; in assay [3], 102% (inactive); in assay [4], 107% (inactive); in [5], 97.3% (inactive); in assay [6] (setting [16]) it was 97.5%; in [6] (setting [17]), 97.3%. For the same compound, the viability in assay [12] was 85.4% (inactive); in [13], 81.4% (inactive). Further, the Her2 level in assay [2] was 94% (inactive). For the same compound, the differential viability (reversal) in [6] (H69AR cells + 2 uM doxorubicin) was -0.125% (inactive). Besides, the results for the inhibition in assay [7], in assay [8] and in assay [14] were -7.33% (inactive), -0.97% (inactive) and 0.285% (inactive), respectively. The values for the growth inhibition in assay [9] and in assay [10] were -11.1% (inactive) and -28.1% (inactive), respectively. In assay [11], the viability increase is -2.39% (inactive). In [15], the RAM network inhibition was 0.56% (inactive).
For the compound `O=C(O)c1ccccc1S(=O)(=O)NCC(O)COc1ccc(Br)cc1` (stereo not given), the viability in assay [1] was 102%; in assay [3] it was 102% (inactive); in [4] it was 119% (inactive); in assay [5] it was 99.9% (inactive); in assay [6] (setting [16]) it was 93.6%; in [6] (setting [17]), 99.9%. Also, the viability in [12] is 97.9% (inactive); in [13], 100% (inactive). Further, the Her2 level in [2] is 84.5% (inactive). In addition, in [6] (H69AR cells + 2 uM doxorubicin), the differential viability (reversal) was 6.29% (inactive). Further, the figures for the inhibition in assay [7], in assay [8] and in assay [14] were -2.47% (inactive), -1.17% (inactive) and 1.09% (inactive), respectively. For the same compound, the figures for the growth inhibition in [9] and in assay [10] were -17.1% (inactive) and -22.2% (inactive), respectively. Further, in [11], the viability increase was 0.84% (inactive). For the same compound, the RAM network inhibition in [15] is 7.5% (inactive).
For the compound `CCOC(=O)C1=C(C)NC(=O)NC1c1ccc(OCCO)c(OC)c1` (stereo not given), the viability is 92.5% in assay [1]; 92.5% (inactive) in assay [3]; 96.6% (inactive) in [4]; 92.1% (inactive) in assay [5]; 94.1% in assay [6] (setting [16]); 92.1% in assay [6] (setting [17]). For the same compound, the viability in [12] was 102% (inactive); in assay [13], 100% (inactive). The Her2 level in assay [2] is 85% (inactive). Moreover, the differential viability (reversal) in assay [6] (H69AR cells + 2 uM doxorubicin) was -1.96% (inactive). Also, the results for the inhibition in assay [7], in assay [8] and in [14] were -6.08% (inactive), -2.3% (inactive) and 1.9% (inactive), respectively. Also, the growth inhibition is 1.63% (inactive) in assay [9] and 1.81% (inactive) in assay [10]. Besides, the viability increase in assay [11] is -1.65% (inactive). The RAM network inhibition in assay [15] is -1.29% (inactive).
